# ABCB6 inh MLPCN = ABCB6 transporter inhibitors, primary screen, K562-ABCB6 cells, flow cytometry, MLPCN library; K562-ABCB6 porphyrin accumulation, 1 h; hits give low values; fluorescence ratio to DMSO, % at 10 µM; 0.19% of 360,000 active;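 active = fluorescence ratio to DMSO below 75%, the collection mean minus 3 SD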;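 note: signal is porphyrin accumulated inside mitochondria; 100% equals median channel fluorescence of DMSO control wells; lower ratio means ABCB6 inhibition with less porphyrin fluorescence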
# Target sequence (Q9NP58 whole entry, looked up): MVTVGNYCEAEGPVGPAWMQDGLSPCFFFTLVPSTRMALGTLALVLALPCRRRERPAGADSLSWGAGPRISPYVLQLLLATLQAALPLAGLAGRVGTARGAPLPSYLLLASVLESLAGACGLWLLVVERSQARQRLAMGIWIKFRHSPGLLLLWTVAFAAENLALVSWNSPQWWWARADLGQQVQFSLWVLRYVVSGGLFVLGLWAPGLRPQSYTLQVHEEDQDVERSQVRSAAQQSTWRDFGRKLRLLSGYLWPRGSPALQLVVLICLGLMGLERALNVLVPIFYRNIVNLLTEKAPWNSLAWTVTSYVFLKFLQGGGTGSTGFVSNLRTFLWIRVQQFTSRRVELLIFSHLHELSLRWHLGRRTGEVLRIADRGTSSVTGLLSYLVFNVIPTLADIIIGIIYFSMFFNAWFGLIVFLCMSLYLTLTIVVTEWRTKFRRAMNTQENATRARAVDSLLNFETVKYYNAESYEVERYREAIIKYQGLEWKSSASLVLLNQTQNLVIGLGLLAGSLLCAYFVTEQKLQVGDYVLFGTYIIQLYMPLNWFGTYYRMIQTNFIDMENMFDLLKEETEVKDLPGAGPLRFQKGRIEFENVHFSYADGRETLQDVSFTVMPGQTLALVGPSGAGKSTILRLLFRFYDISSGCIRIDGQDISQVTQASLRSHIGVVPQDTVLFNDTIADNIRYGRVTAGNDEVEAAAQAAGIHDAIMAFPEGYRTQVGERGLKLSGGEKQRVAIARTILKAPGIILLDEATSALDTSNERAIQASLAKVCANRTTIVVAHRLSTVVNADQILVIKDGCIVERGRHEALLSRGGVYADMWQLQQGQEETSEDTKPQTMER
# Exocytosis inh = LAMP-1 surface exposure blockers, TALL-104 cells – cell-based, flow cytometry, MLPCN library, primary screen. TALL-104 LAMP-1 surface exposure; cells stimulated with thapsigargin and PMA. inhibition, % at 10 µM. 0.66% of 360,000 active. AID 651702, 2012;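 active = inhibition above about 55%, limit read from the data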
# VLA-4 inh = inhibition in human VLA-4 binding assay, primary screen, VLA-4 allosteric modulator project, MLPCN library, flow cytometry, VLA-4 expressing cells; ligand binding flow cytometry; inhibition, % (about 7 µM as worked out from the volumes in the protocol); 0.2% of 330,000 active; AID 2557, 2010; in the data active = inhibition above about 50%
# CaV13 ICDI inh = Primary screen for inhibitors of IQ motif and Ca2+-dependent inactivation inhibitor domain binding in CACNA1D, Förster resonance energy transfer in living cells, … | HEK cells, CFP/YFP FRET ICDI-IQ, plate reader, 10 min; percent FRET-ratio fall versus neutral wells | inhibition, % at 12.3 µM | 0.098% of 340,000 active | AID 743397;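 active = mean replicate inhibition of at least 30% and at least 1% of replicates passing that level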;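 note: 0% = median of the neutral control wells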
# VLA-4 allo CP = retest of VLA-4 allosteric modulators, confirmation, cell-based, cherry-picked plates, U937, HUTS-21 LIBS antibody; U937 cells, HUTS-21 LIBS mAb binding, flow cytometry; LDV ligand present at threefold Kd; AID 2813, 2010; inhibition, % at 6.7 µM; shares compounds with VLA-4 inh; 2% of 1,300 active; in the data active = inhibition above about 40%;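 note: 0% = ligand without compound and 100% = no ligand background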
# * = called active by the depositor; . = no result shown; ! = not active in a repeat. In the library only some 1.1% were active in any assay of this set; here they are far more common.
SMILES,ABCB6 inh MLPCN,Exocytosis inh,VLA-4 inh,CaV13 ICDI inh,VLA-4 allo CP
COc1cc(CC(=O)OCC(=O)c2ccc3c(c2)OCCO3)cc(OC)c1OC,106.0,2.7,91.0*,-5.0,-5.8
COc1ccc(CNCCc2ccc(Cl)cc2)cc1OCc1ccccc1,96.0,30.8,5.2,.,.
O=C(O)c1ccc2c(c1)N(Cc1cccc(F)c1)C(=O)CS2,97.0,-0.8,50.4*,-7.0,-0.6
COc1ccc(S(=O)(=O)N2CCCc3nc(-c4ccc(Br)cc4)ccc32)cc1,.,.,.,-8.6,.
COCCN1C(=O)[C@H]2C[C@@]13O[C@H](c1ccccn1)N=C3CC1c3ccccc3C[C@@]12C (stereo not given in full),.,.,.,-4.9,.
OCCC1CN(Cc2cnc(-c3ccccc3)s2)CCN1C1CCCC1 (stereo not given),101.0,26.8,43.5,-10.2,3.7
CCc1ccc(NC(=O)Cn2nc(C)n3cccc3c2=O)cc1,100.0,-1.3,10.2,-2.2,.
Nc1cccc(C(=O)OCC(=O)Nc2cccc3c2C(=O)c2ccccc2C3=O)c1,101.0,-0.4,2.6,-2.7,.
CCC(C)C(NC(=O)C(N)CC(C)C)C(=O)NC(CCC(=O)OCc1ccccc1)C(N)=O (stereo not given),96.0,6.9,54.0*,-5.0,5.3
O=C(CSc1nc2ncc(Br)cc2[nH]1)c1cccc([N+](=O)[O-])c1,102.0,7.1,-1.9,.,.
CCN(CC)c1ccc(C2CC(=O)Nc3cc(OC)c(OC)cc32)cc1 (stereo not given),93.0,0.4,2.9,-2.5,3.5
CN(Cc1cnc2nc(N)nc(N)c2n1)c1ccc(C(=O)N[C@@H](CCC(=O)O)C(=O)O)cc1,103.0,-5.0,54.5*!,-4.5,-1.6
COc1cc2c(cc1OC)C(C)N(CCN1C(=O)c3ccccc3C1=O)CC2 (stereo not given),400.0,9.4,43.6,-18.3,-6.9
CCOC(=O)N1CCN(C(=O)CN(C)S(=O)(=O)c2ccc(F)cc2)CC1,107.0,-8.0,4.5,-4.2,.
CCN1C(=O)Cc2cc(S(=O)(=O)NCCc3ccccc3)ccc21,99.0,5.9,2.7,-2.5,4.7
COc1ccc(N)cc1S(=O)(=O)Nc1ccccc1Cl,92.0,-1.8,-3.9,-2.4,-2.1
CCOC(=O)c1c(NC(=O)C2c3ccccc3Oc3ccccc32)sc(C(N)=O)c1C,91.0,1.0,13.9,-0.6,15.0
CCOc1ccc(C(C)=O)cc1N1C(=O)C2C3C=CC(C3)C2C1=O (stereo not given),95.0,-4.4,5.1,-5.8,.
CC(C)NC(=O)OC[C@H]1O[C@H](C#Cc2ccc(C(C)(C)C)cc2)C=C[C@H]1O,.,.,.,-3.2,.
CCN(C(=O)Cn1c(=O)oc2ccccc21)c1cccc(C(F)(F)F)c1,88.0,3.0,-9.6,.,9.1
Cc1cccc(NC(=O)C2CCN(C(=O)c3ccc(Cl)cc3)CC2)n1,101.0,5.0,1.4,-6.3,-1.6
COC(=O)c1cc(C(=O)Nc2nnc(CC(C)(C)C)s2)cc([N+](=O)[O-])c1,88.0,-7.3,51.1*,-6.3,-1.2
O=C(COC(=O)c1nsc(Cl)c1Cl)NC1CCCC1,95.0,-0.9,15.5,-2.6,.
O=C(Nc1ccccc1F)c1cc(S(=O)(=O)N2CCOCC2)ccc1N1CCOCC1,101.0,-5.0,.,-4.7,-2.1
CCN(C[C@H]1N[C@@](Cc2ccccc2)(C(=O)OC)[C@H]2C(=O)N(Cc3ccccc3)C(=O)[C@@H]12)S(=O)(=O)c1ccc(C(C)(C)C)cc1,90.0,-3.4,-14.8,-8.4,15.0
CC1CCC(NC(=S)NCCN(C)C)CC1 (stereo not given),98.0,7.1,-6.2,-2.5,.
CCN(CC(=O)NCc1cccs1)C(=O)c1ccc(-c2cccc(C(F)(F)F)c2)o1,103.0,6.7,53.3*,-13.2,4.0

# High-throughput results (PubChem)
